# Measurements as given in article PMC7862700, “An all-to-all approach to the identification of sequence-specific readers for epigenetic DNA modifications on cytosine”.
# Key:
# Experiment in all cases: DAPPL (digital affinity profiling via proximity ligation, sequencing); 10 mM Tris-HCl pH 7.5, 50 mM NaCl, 1 mM DTT, 4% glycerol, room temperature, 30 min; GST-TFs on glutathione beads, 16-mer random dsDNA library, 0.1% formaldehyde crosslink after washing; high values mean tight binding
# Conditions in all cases: protein: recombinant; tags: N-terminal GST; dsDNA, one strand shown
# ERF = biological target: T1, ERF (Homo sapiens, UniProt P50548 1-548)
# T1 sequence: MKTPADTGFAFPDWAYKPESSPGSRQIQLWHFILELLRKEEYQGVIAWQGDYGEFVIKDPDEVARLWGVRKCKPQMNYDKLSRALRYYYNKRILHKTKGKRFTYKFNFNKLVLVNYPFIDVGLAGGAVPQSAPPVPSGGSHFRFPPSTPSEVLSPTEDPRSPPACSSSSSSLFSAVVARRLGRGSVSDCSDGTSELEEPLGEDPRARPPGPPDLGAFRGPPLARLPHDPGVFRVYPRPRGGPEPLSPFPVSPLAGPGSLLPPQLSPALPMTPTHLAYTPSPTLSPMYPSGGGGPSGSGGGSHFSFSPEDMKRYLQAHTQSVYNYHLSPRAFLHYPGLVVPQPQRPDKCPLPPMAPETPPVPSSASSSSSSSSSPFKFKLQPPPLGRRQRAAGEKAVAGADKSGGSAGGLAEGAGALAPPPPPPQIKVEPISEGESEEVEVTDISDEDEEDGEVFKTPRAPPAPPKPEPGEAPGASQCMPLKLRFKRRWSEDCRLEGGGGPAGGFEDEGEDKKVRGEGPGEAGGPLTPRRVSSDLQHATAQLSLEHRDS
# Outline: (§1)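 The binding signal reported is, for every hexamer, its read frequency for a factor over its read frequency for the tag-only sample. Reads came from pools of yeast-expressed, GST-fused human transcription factors on glutathione beads, barcoded with DNA and mixed with that sample, which were incubated with 200 nmole of a random double-stranded 16-mer DNA library in Tris/NaCl/DTT/glycerol buffer at room temperature for 30 min. After washing, the pools were crosslinked with 0.1% formaldehyde, proximity-ligated with BsaI/T4 ligase for 1 h at 37 °C, PCR-amplified and sequenced on an Illumina NextSeq500.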
# ETV3L = biological target: T2, ETV3L (Homo sapiens, UniProt Q6ZN32 1-361)
# T2 sequence: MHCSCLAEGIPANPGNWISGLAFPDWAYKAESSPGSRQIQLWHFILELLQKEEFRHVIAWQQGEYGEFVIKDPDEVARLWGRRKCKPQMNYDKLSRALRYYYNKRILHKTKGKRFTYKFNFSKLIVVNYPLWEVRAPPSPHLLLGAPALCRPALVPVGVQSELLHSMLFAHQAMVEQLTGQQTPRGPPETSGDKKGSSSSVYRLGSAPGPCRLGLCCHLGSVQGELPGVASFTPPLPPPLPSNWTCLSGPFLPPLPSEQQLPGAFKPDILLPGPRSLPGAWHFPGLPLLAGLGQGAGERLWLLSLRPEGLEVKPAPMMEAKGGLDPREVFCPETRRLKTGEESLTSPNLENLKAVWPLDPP
# Outline: as §1
# ETS2 = biological target: T3, ETS2 (Homo sapiens, UniProt P15036 1-469)
# T3 sequence: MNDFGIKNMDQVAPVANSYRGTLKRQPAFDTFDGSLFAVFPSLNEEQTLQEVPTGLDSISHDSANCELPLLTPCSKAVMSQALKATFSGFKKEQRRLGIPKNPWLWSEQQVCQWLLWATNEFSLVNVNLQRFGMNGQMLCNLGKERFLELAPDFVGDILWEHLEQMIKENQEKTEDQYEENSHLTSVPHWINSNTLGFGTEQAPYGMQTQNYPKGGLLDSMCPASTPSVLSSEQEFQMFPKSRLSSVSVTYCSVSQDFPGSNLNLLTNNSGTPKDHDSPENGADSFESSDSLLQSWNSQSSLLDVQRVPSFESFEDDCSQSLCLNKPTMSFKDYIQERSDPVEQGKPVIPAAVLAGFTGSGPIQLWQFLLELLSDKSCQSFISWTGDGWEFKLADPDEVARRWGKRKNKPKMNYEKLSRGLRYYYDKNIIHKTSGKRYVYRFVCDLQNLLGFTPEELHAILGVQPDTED
# Outline: as §1
# SPDEF = biological target: T4, SPDEF (Homo sapiens, UniProt O95238 1-335)
# T4 sequence: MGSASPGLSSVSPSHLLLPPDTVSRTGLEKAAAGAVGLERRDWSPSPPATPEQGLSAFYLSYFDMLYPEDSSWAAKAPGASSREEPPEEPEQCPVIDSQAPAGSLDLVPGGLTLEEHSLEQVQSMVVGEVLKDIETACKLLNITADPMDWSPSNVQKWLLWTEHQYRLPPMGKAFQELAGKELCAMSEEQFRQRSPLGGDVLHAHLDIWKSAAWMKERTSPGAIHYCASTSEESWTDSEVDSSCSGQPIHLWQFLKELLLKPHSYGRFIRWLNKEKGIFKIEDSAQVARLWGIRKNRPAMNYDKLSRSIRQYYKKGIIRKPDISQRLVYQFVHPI
# Outline: as §1
# ETV7 = biological target: T5, ETV7 (Homo sapiens, UniProt Q9Y603 1-341)
# T5 sequence: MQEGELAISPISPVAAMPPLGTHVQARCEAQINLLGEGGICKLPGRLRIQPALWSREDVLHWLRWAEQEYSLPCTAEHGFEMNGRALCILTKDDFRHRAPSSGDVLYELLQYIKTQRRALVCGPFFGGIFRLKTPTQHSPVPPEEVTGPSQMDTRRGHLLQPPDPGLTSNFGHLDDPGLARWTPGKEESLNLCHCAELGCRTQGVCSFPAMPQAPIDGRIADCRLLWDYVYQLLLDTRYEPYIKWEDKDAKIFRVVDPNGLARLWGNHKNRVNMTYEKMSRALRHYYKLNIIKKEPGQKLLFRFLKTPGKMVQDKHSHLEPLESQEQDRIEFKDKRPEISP
# Outline: as §1
# ELF5 = biological target: T6, ELF5 (Homo sapiens, UniProt Q9UKW6-2 1-255)
# T6 sequence: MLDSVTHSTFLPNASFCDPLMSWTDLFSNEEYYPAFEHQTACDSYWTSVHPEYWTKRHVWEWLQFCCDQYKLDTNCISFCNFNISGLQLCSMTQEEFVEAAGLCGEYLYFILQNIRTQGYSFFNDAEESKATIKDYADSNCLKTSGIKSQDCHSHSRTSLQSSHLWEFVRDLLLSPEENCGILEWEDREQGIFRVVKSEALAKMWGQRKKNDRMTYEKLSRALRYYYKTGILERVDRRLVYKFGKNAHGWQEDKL
# Outline: as §1
# ETV3 = biological target: T7, ETV3 (Homo sapiens, UniProt P41162-2 1-143)
# T7 sequence: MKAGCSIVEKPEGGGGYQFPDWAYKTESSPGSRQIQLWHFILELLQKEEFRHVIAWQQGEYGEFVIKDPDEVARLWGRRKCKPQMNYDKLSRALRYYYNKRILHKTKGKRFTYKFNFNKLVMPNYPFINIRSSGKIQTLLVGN
# Outline: as §1
# ETV6 = ETV6 (Homo sapiens, UniProt P41212 1-452)
# Sequence of ETV6 (P41212 whole entry): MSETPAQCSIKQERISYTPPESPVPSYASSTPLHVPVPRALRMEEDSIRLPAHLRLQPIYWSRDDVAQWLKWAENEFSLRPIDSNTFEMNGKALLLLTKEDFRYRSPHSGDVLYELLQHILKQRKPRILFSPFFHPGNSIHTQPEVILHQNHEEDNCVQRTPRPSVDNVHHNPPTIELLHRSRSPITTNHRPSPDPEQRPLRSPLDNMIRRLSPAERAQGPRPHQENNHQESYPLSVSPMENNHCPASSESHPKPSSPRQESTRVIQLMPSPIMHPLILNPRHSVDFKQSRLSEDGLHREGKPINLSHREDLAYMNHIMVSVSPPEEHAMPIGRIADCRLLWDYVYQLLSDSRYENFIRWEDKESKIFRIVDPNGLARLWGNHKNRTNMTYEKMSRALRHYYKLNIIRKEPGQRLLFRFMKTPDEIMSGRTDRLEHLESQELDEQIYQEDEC
# Outline: as §1
Sequence,binding signal (ERF),binding signal (ETV3L),binding signal (ETS2),binding signal (SPDEF),binding signal (ETV7),binding signal (ELF5),binding signal (ETV3),binding signal (ETV6)
CTGATC,"1.52 fold enrichment (6-mer frequency, TF over GST control)","1.36 fold enrichment (6-mer frequency, TF over GST control)","1.42 fold enrichment (6-mer frequency, TF over GST control)","1.33 fold enrichment (6-mer frequency, TF over GST control)","1.35 fold enrichment (6-mer frequency, TF over GST control)","1.32 fold enrichment (6-mer frequency, TF over GST control)","1.36 fold enrichment (6-mer frequency, TF over GST control)","1.23 fold enrichment (6-mer frequency, TF over GST control)"
GGTACT,"1.38 fold enrichment (6-mer frequency, TF over GST control)","1.3 fold enrichment (6-mer frequency, TF over GST control)","1.31 fold enrichment (6-mer frequency, TF over GST control)","1.31 fold enrichment (6-mer frequency, TF over GST control)","1.2 fold enrichment (6-mer frequency, TF over GST control)","1.28 fold enrichment (6-mer frequency, TF over GST control)","1.24 fold enrichment (6-mer frequency, TF over GST control)","1.16 fold enrichment (6-mer frequency, TF over GST control)"
TGCATT,"1.45 fold enrichment (6-mer frequency, TF over GST control)","1.39 fold enrichment (6-mer frequency, TF over GST control)","1.34 fold enrichment (6-mer frequency, TF over GST control)","1.41 fold enrichment (6-mer frequency, TF over GST control)","1.22 fold enrichment (6-mer frequency, TF over GST control)","1.25 fold enrichment (6-mer frequency, TF over GST control)","1.34 fold enrichment (6-mer frequency, TF over GST control)","1.35 fold enrichment (6-mer frequency, TF over GST control)"
AAAGTT,"1.08 fold enrichment (6-mer frequency, TF over GST control)","1.13 fold enrichment (6-mer frequency, TF over GST control)","1.09 fold enrichment (6-mer frequency, TF over GST control)","1.01 fold enrichment (6-mer frequency, TF over GST control)","1.15 fold enrichment (6-mer frequency, TF over GST control)","1.08 fold enrichment (6-mer frequency, TF over GST control)","1.09 fold enrichment (6-mer frequency, TF over GST control)","1.06 fold enrichment (6-mer frequency, TF over GST control)"
ATCCGA,"1.22 fold enrichment (6-mer frequency, TF over GST control)","1.24 fold enrichment (6-mer frequency, TF over GST control)","1.08 fold enrichment (6-mer frequency, TF over GST control)","1.26 fold enrichment (6-mer frequency, TF over GST control)","1.15 fold enrichment (6-mer frequency, TF over GST control)","1.25 fold enrichment (6-mer frequency, TF over GST control)","1.11 fold enrichment (6-mer frequency, TF over GST control)","1.24 fold enrichment (6-mer frequency, TF over GST control)"
CCTGTA,"1.24 fold enrichment (6-mer frequency, TF over GST control)","1.22 fold enrichment (6-mer frequency, TF over GST control)","1.15 fold enrichment (6-mer frequency, TF over GST control)","1.36 fold enrichment (6-mer frequency, TF over GST control)","1.21 fold enrichment (6-mer frequency, TF over GST control)","1.43 fold enrichment (6-mer frequency, TF over GST control)","1.35 fold enrichment (6-mer frequency, TF over GST control)","1.18 fold enrichment (6-mer frequency, TF over GST control)"
ACCCCA,"1.08 fold enrichment (6-mer frequency, TF over GST control)","1.09 fold enrichment (6-mer frequency, TF over GST control)","1.15 fold enrichment (6-mer frequency, TF over GST control)","1.02 fold enrichment (6-mer frequency, TF over GST control)","1.06 fold enrichment (6-mer frequency, TF over GST control)","1.04 fold enrichment (6-mer frequency, TF over GST control)","1.09 fold enrichment (6-mer frequency, TF over GST control)","1.02 fold enrichment (6-mer frequency, TF over GST control)"
GCCCGC,"1.11 fold enrichment (6-mer frequency, TF over GST control)","1.09 fold enrichment (6-mer frequency, TF over GST control)","1.02 fold enrichment (6-mer frequency, TF over GST control)","1.04 fold enrichment (6-mer frequency, TF over GST control)","1.13 fold enrichment (6-mer frequency, TF over GST control)","1.1 fold enrichment (6-mer frequency, TF over GST control)","1.16 fold enrichment (6-mer frequency, TF over GST control)","1.07 fold enrichment (6-mer frequency, TF over GST control)"
GTTTTC,"1.34 fold enrichment (6-mer frequency, TF over GST control)","1.27 fold enrichment (6-mer frequency, TF over GST control)","1.16 fold enrichment (6-mer frequency, TF over GST control)","1.08 fold enrichment (6-mer frequency, TF over GST control)","1.36 fold enrichment (6-mer frequency, TF over GST control)","1.31 fold enrichment (6-mer frequency, TF over GST control)","1.29 fold enrichment (6-mer frequency, TF over GST control)","1.23 fold enrichment (6-mer frequency, TF over GST control)"
